Screens as filed in PubChem.
Shown is part of a subset that was picked to be rich in hits.
Pf Dd2 growth = blocks in vitro growth of P. falciparum Dd2; AID 1347417; P. falciparum Dd2 growth, SYBR Green, 72 h; Potency, µM (doses to about 28.9 µM), without a hit: top-dose activity, negative = inhibition, usual class: inhibitors; 120,000 tested, 4.3% active; active = well fitted inhibition curve with a large enough effect;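 also: plate controls were DMSO vehicle for no effect and reference drug for full effect; nearly all actives have a fitted effect of over 65% in size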
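Infected erythrocytes (Dd2, 0.3% parasitemia, 2.5% hematocrit final) are added to compound in RPMI-1640/Albumax II medium, grown 72 h at 37C in low oxygen, then lysed with saponin/Triton-X containing SYBR Green and read by fluorescence.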
* hit, by the source's call; i = inactive; [ ] = another dose, or the depositor's remark. Potency is read from the fitted curve at half-maximal effect.

SMILES | Pf Dd2 growth
CNC(=O)c1noc([C@@H]2CC(F)(F)CN2C(=O)C(C)C)n1 | 27%
CNC(=O)CCn1ncc2cc(OCc3ccccc3-c3ccccc3COC)ccc21 | 4µM*
O=C(NCCn1cccn1)C1CCC(=O)N(C2CCCCCC2)C1 (stereo not given) | -6%
O=C1CCC2(CNC(=O)C3CCOCC3)CCCC=C2N1 (stereo not given) | 14%
C[C@H](O)c1onc(-c2ccccc2)c1C(=O)NC1CCC1 | -5%[44.1 µM]
O=C(Nc1cc(Cl)cc(Cl)c1)N1CCCC1c1nncn1C1CCCC1 (stereo not given) | 11µM*
COc1cccc(NC(=O)Cn2nc(N3CCN(c4ccccc4)CC3)ccc2=O)c1 | -10%
Cc1c(F)cccc1NC(=O)Nc1cccc(-c2nnc3n2CCCC3)c1 | i
COc1ccc(CN2CCC3(CC2)COc2ccccc2NC3=O)cc1 | -15%
Cc1nc(-c2ccc(F)cc2)cc([C@H]2CN3CC[C@H]2C[C@@H]3CNC(=O)c2ccco2)n1 | i
O=C1NC2(CCCN(Cc3ccc(F)cc3)C2)COc2ccccc21 (stereo not given) | -15%
O=C(NCc1ccc(F)cc1)c1cc(Br)cn2ccnc12 | -2%
CC1=C[C@@H](CNC(=O)c2cccnc2)[C@H](C(C)C)C[C@H]1CC(=O)N1CCCC1 | -29%[44.1 µM]
OCc1ccc(CN2Cc3[nH]cnc3C[C@H]2c2nc(-c3ccncc3)no2)o1 | 14µM*
COc1ccc(CCNc2ncnc3c2CN(c2ccccc2C)C(=O)CN3C)cc1 | i
Cc1noc(-c2cn(C3CCN(C(=O)c4ccc5c(c4)OCO5)CC3)nn2)n1 | -20%
CCN(CCCNC(=O)c1cc(Nc2ccccc2OC)nc2ccccc12)c1cccc(C)c1 | 11µM*
COc1cc(C(=O)Nc2ccc3c(c2)N(C2CCCC2)C(=O)c2ccccc2S3)cc(OC)c1OC | 8.9µM*
c1ccc(CCN2CCNc3cc(NCCN4CCOCC4)ncc3C2)cc1 | -4%[44.1 µM]
COc1ncc(CN2CCc3c(n(Cc4cccnc4)n(-c4ccccc4)c3=O)C2)cn1 | 39%[44.1 µM]
Cn1c([C@H]2CCN(C(=O)COc3ccccc3)C2)nc2ccccc21 | -18%[44.1 µM]
COc1cccc(C(=O)NCCC2CCN(C(=O)Nc3ccccc3F)CC2)c1 | -20%
Cc1cc2cc(-c3c(C)noc3C)nc(N(C)CCN(C)C)c2o1 | 2µM*
CCNc1ncnc2sc3c(c12)CCN(C(=O)CCOC)C3 | -14%
COc1ccc(C(C)NC(=O)c2noc(-c3ccc4c(c3)OCO4)n2)cc1 (stereo not given) | 0%
SMILES | Pf Dd2 growth
O=C(Cc1ccc(F)cc1)N1CCC[C@H]1c1nc(-c2ccccc2Cl)no1 | i
COc1ccc(-c2noc(C(=O)N3CCC3)c2[C@H](C)O)cc1 | -24%[44.1 µM]
Cc1ccc(C(=O)N(C)CC2CCOCC2)cc1F | -13%
COc1ccc(-c2cn(CCn3[nH]c(=O)c4ccccc4c3=O)nn2)cn1 | -18%
COc1ccc(Cl)cc1NC(=O)Cn1c(N2CCN(c3ccccc3)CC2)nc(C)cc1=O | 7.9µM*
CS(=O)(=O)N1CCN(C(=O)Nc2ccccc2)C[C@H]1C(=O)N[C@@H](CC1CCCCC1)C(N)=O | -28%
Cc1ccc(NC(=O)c2c(NC(=O)Cc3ccccc3)sc3c2CCC3)cc1 | 32%
CCn1cc(C(=O)NC2CCc3nnc(C4CC4)n3CC2)cn1 (stereo not given) | 31%
O=C(N[C@H]1CCOC[C@H]1C1CCOCC1)c1cc(=O)[nH]c2ccc(F)cc12 | 2%
O=C(NCc1ccccc1)c1ccc2nc(CCc3ccccc3)oc2c1 | 3%
Cc1ccc(NC(=O)NCC2CCOCC2)cc1F | -15%
CCN(Cc1ccncc1)C(=O)c1cc(-c2cnc(C)nc2)nc2c(C)cccc12 | -21%
C#C[C@H]1CN2CC[C@H]1C[C@@H]2CNC(=O)Nc1cccc(SC)c1 | i
COc1ccc(Cl)cc1S(=O)(=O)N1CCC(OC2CCN(C)CC2)CC1 | 3.2µM*
O=C(Nc1cccc(C(F)(F)F)c1)O[C@@H]1CO[C@H]2[C@@H]1OC[C@@H]2NC(=S)NC1CCCCC1 | -3%
CNC(=O)CCn1ncc2cc(OCc3ccccc3-c3c(Cl)cccc3OC)ccc21 | 4µM*
Cc1ccc(C)c(N2CCN(S(=O)(=O)c3ccc4[nH]c5c(c4c3)CCCCC5)CC2)c1 | 8.9µM*
COCCNC(=O)C[C@@H]1C[C@H]2O[C@H](CNC3CCC3)[C@@H](O)[C@H]2O1 | 1%[44.1 µM]
O=C(c1cccnc1CCC1COc2ccccc2O1)N1CCCC1 (stereo not given) | -12%
COc1ccc(Cl)cc1NC(=O)CCC1CCCN(Cc2ccc3c(c2)OCCO3)C1 (stereo not given) | i
O=C([C@H]1O[C@H](CCN2CCN(c3ccccc3)CC2)CC[C@@H]1O)N1CCOCC1 | 2%[44.1 µM]
CC[C@H]1CN2CC[C@H]1C[C@@H]2CNS(=O)(=O)c1cccs1 | -5%[44.1 µM]
COc1ccc(-c2cc([C@H]3CN4CC[C@H]3C[C@@H]4CNS(=O)(=O)c3ccccc3)n(C)n2)cc1 | i
COc1ccc(Nc2cc(C(=O)NCCCN(C)Cc3ccccc3)c3ccccc3n2)c(OC)c1 | 17%
CCOC(=O)C1CCCN(C(=O)c2cc3c(Cl)nc4ccccc4c3s2)C1 (stereo not given) | -16%
SMILES | Pf Dd2 growth
Cc1cccc(-c2nc3cc(C)ccc3cc2CN2CCN(CCCO)CC2)c1 | i
CCN1CCC(N2C[C@@H](COC)[C@H](c3nc(C)no3)C2)CC1 | 22%
COC[C@@H]1CN(c2cnccn2)C[C@H]1C(=O)NCc1c(C)n[nH]c1C | -1%
O=C1c2c(-c3nc(-c4ccsc4)no3)nnn2CCN1CCOc1ccc(F)cc1 | i
Cc1nc(C(C)C)sc1CNC(=O)C1CCC(=O)N(C2CCCC2)C1 (stereo not given) | -8%
COc1ccc(NC(=O)C(C)(C)Oc2nn(C(C)C)c3ccc(CN4CCOCC4)cc23)cc1 | i
CN[C@@H](C)C(=O)N1CC[C@H](NC(=O)c2ccncc2)C[C@H]1C(=O)N[C@@H](Cc1ccc(OC)cc1)C(N)=O | 28%
CN(C)c1ccc(-c2nnc([C@H]3CCN(Cc4ccco4)C3)o2)cc1 | 7.9µM*
Cc1ccc(NC(=O)C2CCC(CNS(=O)(=O)c3cccc4nsnc34)CC2)c(Cl)c1 (stereo not given) | i
C=Cc1ccc(CSc2nc(-c3ccccc3C)nc3c2Cc2c(CO)cnc(C)c2O3)cc1 | 5.6µM*
Cc1ccc2oc(-c3ccc(C)c(NC(=O)c4ccc(N5CCC(C)CC5)c([N+](=O)[O-])c4)c3)nc2c1 | 29%
C=C[C@H]1CN2CC[C@H]1C[C@@H]2CNS(=O)(=O)Cc1ccccc1 | 7.1µM*
CCCc1noc(-c2ccn3c(CNC(=O)c4cccnc4)nnc3c2)n1 | -25%
O=C(CCC1CCCN(S(=O)(=O)c2ccc(F)cc2)C1)NCCN1CCOCC1 (stereo not given) | -19%
CC1(C)[C@H]2CC[C@@H](CNC(=O)c3cc(F)ccc3Br)[C@@H]1C2 | -29%[44.1 µM]
O=C(Cc1c[nH]c2ncc(-c3cccnc3)cc12)NCc1cccc(F)c1 | 6.3µM*
CCCN(c1ccccc1CC)S(=O)(=O)c1ccc2c(c1)CC(C)N2C(=O)C1CC1 (stereo not given) | 8.9µM*
